Assay results taken from PubChem BioAssay AID1347074 (Center for Chemical Genomics, University of Michigan, 2019).
The campaign covered roughly 47,000 compounds. About 2,800 (6%) were called active. The entries come from a sample that favours actives as a whole. Unmarked numbers belong to inactive results. Rule as the data show it: active = z-score above about 3 (passing the limit was not always enough); inactive = the rest.

Biological target: Endoribonuclease Dicer (Homo sapiens) (UniProt Q9UPY3)
Sequence (Q9UPY3 whole entry, looked up): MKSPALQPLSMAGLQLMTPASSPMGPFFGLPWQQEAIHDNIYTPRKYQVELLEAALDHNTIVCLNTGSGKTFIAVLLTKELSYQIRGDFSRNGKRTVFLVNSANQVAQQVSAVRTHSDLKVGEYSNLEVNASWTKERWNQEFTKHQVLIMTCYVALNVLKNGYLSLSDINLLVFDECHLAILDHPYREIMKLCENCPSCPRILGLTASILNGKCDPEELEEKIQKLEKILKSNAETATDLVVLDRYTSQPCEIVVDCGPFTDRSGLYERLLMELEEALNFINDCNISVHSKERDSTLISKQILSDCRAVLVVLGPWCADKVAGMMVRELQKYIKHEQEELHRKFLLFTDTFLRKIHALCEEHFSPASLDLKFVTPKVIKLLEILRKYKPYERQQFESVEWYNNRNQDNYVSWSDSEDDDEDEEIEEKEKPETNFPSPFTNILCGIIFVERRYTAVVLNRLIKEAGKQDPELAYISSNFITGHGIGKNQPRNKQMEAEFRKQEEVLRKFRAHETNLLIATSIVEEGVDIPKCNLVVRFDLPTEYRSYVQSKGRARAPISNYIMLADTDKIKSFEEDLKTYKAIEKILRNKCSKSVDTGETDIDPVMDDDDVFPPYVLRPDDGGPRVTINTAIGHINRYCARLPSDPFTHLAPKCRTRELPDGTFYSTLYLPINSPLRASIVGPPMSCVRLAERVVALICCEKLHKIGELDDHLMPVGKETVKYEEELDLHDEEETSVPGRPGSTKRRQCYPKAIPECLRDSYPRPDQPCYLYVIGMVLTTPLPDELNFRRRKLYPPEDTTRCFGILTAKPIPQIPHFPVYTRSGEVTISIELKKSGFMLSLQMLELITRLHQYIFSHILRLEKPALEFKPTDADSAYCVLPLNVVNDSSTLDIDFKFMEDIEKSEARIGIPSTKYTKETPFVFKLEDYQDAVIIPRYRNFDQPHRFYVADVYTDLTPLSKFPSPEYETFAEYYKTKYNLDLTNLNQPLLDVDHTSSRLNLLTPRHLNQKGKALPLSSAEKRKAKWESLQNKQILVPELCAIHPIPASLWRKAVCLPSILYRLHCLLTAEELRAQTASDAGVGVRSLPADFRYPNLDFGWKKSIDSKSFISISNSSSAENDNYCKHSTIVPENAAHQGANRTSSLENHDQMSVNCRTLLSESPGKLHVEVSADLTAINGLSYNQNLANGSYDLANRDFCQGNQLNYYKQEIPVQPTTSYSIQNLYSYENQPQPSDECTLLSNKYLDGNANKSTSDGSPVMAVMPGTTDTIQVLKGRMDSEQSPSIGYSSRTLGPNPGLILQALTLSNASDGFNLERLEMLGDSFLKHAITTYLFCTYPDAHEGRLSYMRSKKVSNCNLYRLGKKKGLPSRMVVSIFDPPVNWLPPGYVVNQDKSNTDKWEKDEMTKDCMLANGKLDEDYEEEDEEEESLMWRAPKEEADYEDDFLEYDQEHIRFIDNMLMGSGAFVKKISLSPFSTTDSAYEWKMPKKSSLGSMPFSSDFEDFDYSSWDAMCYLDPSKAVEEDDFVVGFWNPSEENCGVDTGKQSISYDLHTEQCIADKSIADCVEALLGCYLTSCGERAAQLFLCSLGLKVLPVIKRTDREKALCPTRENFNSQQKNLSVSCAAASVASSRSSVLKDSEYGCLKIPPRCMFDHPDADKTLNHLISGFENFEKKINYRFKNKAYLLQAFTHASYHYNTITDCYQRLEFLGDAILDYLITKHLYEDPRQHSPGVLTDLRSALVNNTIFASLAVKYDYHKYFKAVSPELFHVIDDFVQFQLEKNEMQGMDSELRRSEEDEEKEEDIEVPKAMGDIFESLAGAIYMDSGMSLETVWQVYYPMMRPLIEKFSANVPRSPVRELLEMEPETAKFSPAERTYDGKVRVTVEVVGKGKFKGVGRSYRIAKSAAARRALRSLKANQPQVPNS
Experiment: inhibitors of Dicer pre-microRNA processing, primary screen, biochemical, cat-ELCCA, chemiluminescence (AID 1347074);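 also: plate controls were vehicle for no effect and no enzyme for full effect; higher signal means more uncleaved substrate so more Dicer inhibition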
Conditions: cat-ELCCA pre-miR-21 Dicer processing, at 25 µM, stronger effect = higher value

Going from `CN(C)/C=C1\C(=O)c2ccc(Cl)cc2N(Cc2c(F)cccc2Cl)S1(=O)=O` to `CSc1sc(C(=O)Nc2ccc(Cl)cc2)c2c1S(=O)(=O)N(C)c1ccccc1-2`, the z-score rises from -0.82 to -0.3.

Going from `Cc1ccc(C(=O)Nc2ccccc2Sc2nc3ccccc3c(C)c2C#N)cc1` to `Cc1ccc(C(=O)CSc2nnc(-c3ccccc3)n2C)cc1`, the z-score rises from -1.01 to 8.7.

First: CCOc1ccc(/C(O)=C2\C(=O)C(=O)N(c3nccs3)C2c2ccc(F)cc2)cc1 (configuration not stated)
Second: C=CCOc1ccc(C2c3c(oc4ccccc4c3=O)C(=O)N2c2nncs2)cc1 (configuration not stated)
The z-score of the first is higher: 0.2 for the first, -1.03 for the second.

Compared with `O=C(Nc1sc2c(c1C(=O)O)CCCC2)c1cc2ccccc2o1`, `O=C(NCCc1c[nH]c2ccccc12)C(=O)NCC1CCCO1` (configuration not stated) is lower in z-score: 0.75 for the first, -1.03 for the second.

First: O=C(NCc1ccccn1)C(=O)Nc1cccc(Br)c1
Second: ONC(=Nc1cccc(Cl)c1)c1ccccc1
The z-score of the first is higher: 1.05 for the first, 0.78 for the second.

First: Cc1nc(-n2cccc2)sc1C(=O)N/N=C/c1ccc(Cl)cc1
Second: COCCOC(=O)c1c(C)oc2ccc(NS(=O)(=O)c3ccc(Cl)cc3)cc12
The z-score of the first is higher: 0.46 for the first, -0.11 for the second.

Going from `Cc1oc(C(C)(C)C)cc1C(=O)Nc1ccc(SCc2cccc(Cl)c2F)cc1` to `Cc1ccc2c(c1)sc1ncc(NC(=O)c3ccc(C(C)(C)C)cc3)c(=O)n12`, the z-score rises from -1.58 to -1.01.

First: CC(C)=Cc1nc2cccc(F)c2c(=O)o1
Second: CC1=N/C(=C/c2ccccc2O)C(=O)O1
The z-score of the first is higher: 0.25 for the first, 0.13 for the second.

Compared with `COc1ccc(-c2csc3nc(-c4ccccc4F)oc(=O)c23)cc1OC`, `COc1ccccc1C1=Nc2cccc3cccc(c23)N1` is lower in z-score: 0.98 for the first, -0.3 for the second.

Going from `Cc1cc(C)c(C#N)c(Sc2ccc(Cl)cc2)n1` to `Cc1cc(=O)[nH]c(SCc2ccc(Cl)cc2)n1`, the z-score rises from -0.54 to 0.25.

Compared with `CN1C(=O)C2(/C(=C(/O)c3ccc(Cl)cc3)C(=O)C(=O)N2CC2CCCO2)c2ccccc21` (configuration not stated), `O=C1C(=O)N(CCCN2CCOCC2)C(c2ccco2)/C1=C(\O)c1ccc(F)cc1` (configuration not stated) is higher in z-score: 0.79 for the first, 2.92 for the second.

Compared with `CN(C)S(=O)(=O)N(CC(=O)NC1CC2CCC1C2)c1ccccc1` (configuration not stated), `COC(=O)c1ccc(S(=O)(=O)NCc2ccccc2)n1C` is higher in z-score: -1.13 for the first, 1.21 for the second.

Going from `N#C/C(=C\N1CCOCC1)S(=O)(=O)Cc1ccc(Cl)cc1` to `NC(=O)C1CCN(C(=O)C2CC(c3ccc(Cl)cc3)=NO2)CC1` (configuration not stated), the z-score rises from -1.52 to -1.13.

First: CC(=O)NC(Cc1c[nH]c2ccccc12)C(=O)O (configuration not stated)
Second: O=C(O)C1CC(=O)N(Cc2ccccc2Cl)C1 (configuration not stated)
The z-score of the first is higher: 2.44 for the first, -1.02 for the second.

First: Cc1oc2ccc(NS(=O)(=O)c3ccc4c5c(cccc35)C(=O)N4)cc2c1C(=O)OC(C)C
Second: CCOC(=O)C1=C(C)NC2=C(C(=O)c3ccccc32)C1c1cccc(F)c1 (configuration not stated)
The z-score of the first is higher: 2.44 for the first, -1.25 for the second.

Compared with `CCOC(=O)C1=C(C)NC2=C(C(=O)c3ccccc32)C1c1ccc(OC(=O)c2ccccc2)cc1` (configuration not stated), `CCn1c2c(c(=O)[nH]c1=O)C(c1ccccc1OC)C1=C(N2)c2ccccc2C1=O` (configuration not stated) is higher in z-score: -1.18 for the first, 2.33 for the second.

Going from `Cn1nc(Oc2nc(N3CCCCC3)nc(N3CCCCC3)n2)ccc1=O` to `Cn1c(N2CCCCC2)nc2c1c(=O)n(Cc1ccc(Cl)cc1Cl)c(=O)n2C`, the z-score falls from 1.65 to -1.04.

First: CCOC(=O)C(Nc1cccc(Cl)c1)C(=O)OCC
Second: CCOC(=O)CSc1nc2cc(Cl)ccc2s1
The z-score of the first is lower: -1.26 for the first, 0.3 for the second.

First: Cc1ccc(N=C2SC3(CC3)C(=O)N2c2ccc(C)cc2)cc1
Second: Cc1ccc(-c2cn3cc(C)ccc3n2)cc1
The z-score of the first is higher: 0.49 for the first, -0.35 for the second.

First: O=C1c2ccc3c4c(ccc(c24)C(=O)N1c1ccccc1)C(=O)N(c1ccccc1)C3=O
Second: O=C(CN1C(=O)/C(=C/c2ccccc2Cl)N=C1c1ccccc1)c1ccccc1
The z-score of the first is lower: -0.71 for the first, 0.22 for the second.

Compared with `CC1(C)Cc2c(sc3ncn4nc(-c5ccco5)nc4c23)C(C)(C)N1`, `Cc1ccc(C2Nc3nonc3NC3=C2C(=O)CC(C)(C)C3)cc1` (configuration not stated) is lower in z-score: 0.09 for the first, -0.08 for the second.

First: Nc1cccc2c(S(=O)(=O)N3CCCCC3)cccc12
Second: O=C1CC(N2CCN(c3cccc(Cl)c3)CC2)C(=O)N1c1cccc(Cl)c1 (configuration not stated)
The z-score of the first is lower: -1.6 for the first, 0.79 for the second.

Going from `Cc1cccc(NC(c2ccc3c(c2)OCO3)c2ccc3ccc(C)nc3c2O)n1` (configuration not stated) to `Cc1cccc(NC(c2cccc(F)c2)c2ccc3ccc(C)nc3c2O)n1` (configuration not stated), the z-score falls from 1.45 to 0.62.

Compared with `COc1ccc(-n2ncc(C(=O)NCc3c(Cl)cccc3Oc3ccccc3)c2C)cc1`, `O=C(NCc1ccc2c(c1)OCO2)c1ccc(Cn2cc(Cl)cn2)cc1` is higher in z-score: -2.95 for the first, 1.8 for the second.

First: N#Cc1ccc(N2CCN(C(=O)c3cc(-c4ccc(Cl)cc4)oc3C(F)(F)F)CC2)cc1
Second: CCc1ccc(C2CC(=O)Nc3n[nH]c(-c4ccc(Cl)cc4)c32)cc1 (configuration not stated)
The z-score of the first is lower: 0.32 for the first, 0.45 for the second.

Compared with `CC(C)c1cc(C(C)C)c(S(=O)(=O)NCc2cccnc2)c(C(C)C)c1`, `CCOc1ccc(S(=O)(=O)Nc2ccncc2)c(C)c1C` is higher in z-score: -0.34 for the first, 0.59 for the second.

First: Cc1cc(OCC(=O)O)cc2c1C(=O)CC(C)(C)O2
Second: CCOC(=O)c1c(N)sc2c1CC(C)(C)OC2
The z-score of the first is higher: 1.97 for the first, -0.32 for the second.

Compared with `Cc1nc(-c2cc(C#N)c(SCCNS(=O)(=O)c3ccc(Cl)cc3Cl)nc2C)cs1`, `CC(=O)Nc1ccc(C(=O)CSc2nc3nc(C)cc(C)c3c(=O)[nH]2)cc1` is higher in z-score: -0.5 for the first, -0.34 for the second.

Compared with `CC(=O)Nc1cc(Sc2ccc(C)cc2)c(F)cc1[N+](=O)[O-]`, `O=c1[nH]nc(Sc2ncc(Br)cc2[N+](=O)[O-])n1-c1ccc(Cl)cc1` is lower in z-score: -0.55 for the first, -0.78 for the second.

Going from `Cc1ccc2nc(CCC(=O)O)[nH]c2c1` to `O=C(O)CCCC(=O)Nc1ccc2c(c1)OCCO2`, the z-score falls from 1.6 to -0.36.

Going from `O=C(CSCc1c(F)cccc1Cl)NCc1ccc2c(c1)OCO2` to `O=[N+]([O-])c1ccc(CSc2nc3cc(Cl)c(F)cc3[nH]2)cc1`, the z-score falls from 1.3 to 0.13.

Going from `COc1cc(OC)cc(-c2nc3n(n2)C(c2cccc(OC)c2OC)C2=C(CCCC2=O)N3)c1` (configuration not stated) to `CCOCCOC(=O)C1=C(C)NC2=C(C(=O)CCC2)C1c1ccc(O)c(OCC)c1` (configuration not stated), the z-score falls from -0.15 to -0.34.

Going from `C=CCc1ccc(OCc2ccc(C(=O)OC)cc2)c(OC)c1` to `CC(C)(C)c1ccc(C(=O)Nc2cc(C#N)c3sc4ccccc4n3c2=O)cc1`, the z-score falls from 0.92 to -0.68.

Going from `Cc1cc(=O)[nH]c(SCc2cn3c(C)cc(C)nc3n2)n1` to `Cc1cc(-c2ccccc2)n2nc(C)cc2n1`, the z-score falls from 2.76 to 0.05.

Going from `O=C(Nc1cc(C(F)(F)F)cc(C(F)(F)F)c1)c1csc([N+](=O)[O-])c1` to `O=C(O)CC1S/C(=N\N=C\c2ccco2)NC1=O` (configuration not stated), the z-score falls from 1.87 to -0.87.

First: CC(c1ccccc1)C1C(C#N)=C(N)Oc2n[nH]c(-c3ccccc3)c21 (configuration not stated)
Second: N#Cc1sc(SCc2ccccc2)c2c1CC(c1ccccc1)CC2=O (configuration not stated)
The z-score of the first is lower: -0.54 for the first, 0.58 for the second.

Going from `Cc1cc(C)cc(N2CC(C)Cn3c2nc2c3c(=O)n(CC(=O)O)c(=O)n2C)c1` (configuration not stated) to `CCOC(=O)Cn1c(Sc2nc3c(c(=O)n(C)c(=O)n3C)n2C)nc2ccccc21`, the z-score rises from -0.04 to 2.22.

Going from `CC1=CC(C)(C)N(C(=O)NC2CCCCC2)c2ccc(C)cc21` to `Cn1ccnc1SCC(=O)Nc1cccc2nsnc12`, the z-score rises from -5.39 to -4.69.

Compared with `Cn1c(CSc2cccs2)nnc1SCc1c(Cl)cccc1Cl`, `CSCC(CSC)OC(=O)NC(=O)c1c(Cl)cccc1Cl` is lower in z-score: 0.02 for the first, -0.86 for the second.

Compared with `O=C1/C(=C/c2ccc(Cl)cc2)CCC/C1=C\c1ccc(Cl)cc1`, `COc1cc(C)c(Cl)cc1S(=O)(=O)n1ccnc1` is higher in z-score: -1.13 for the first, -0.35 for the second.

With `O=C(Nc1cccc(Br)c1)c1csc2c1CCCC2` the z-score was 5.59 (active).
`Cc1sc2nc(-c3ccccc3F)oc(=O)c2c1C` was tested, and the z-score was 3.11 (active).
For `COC(=O)C(Cc1c[nH]c2ccccc12)NC(=O)CN1CCCCC1` (configuration not stated), the z-score was 4.61 (active).
`COC(=O)c1c(C)oc2ccc(NS(=O)(=O)c3cccc4cccnc34)cc12` was tested, and the z-score was 3.25 (active).
For `O=C1N(c2ccccc2)C(=Nc2ccccc2)SC12CC2`, the z-score was 4.33 (active).
With `Cc1ccnc(NC(c2ccc(O)cc2)c2ccc3ccc(C)nc3c2O)c1` (configuration not stated) the z-score was 4.59 (active).
In the case of `CCC(CC)NC(=O)C1c2ccccc2Oc2ccccc21`, the z-score is reported as 6.16 (active).
In the case of `COc1ccc(-c2cn3ccc(C)cc3n2)cc1F`, the z-score is reported as 3.54 (active).
`CC(=O)C(Cc1ccc([N+](=O)[O-])cc1)(Cc1c(F)cccc1Cl)C(C)=O` was tested, and the z-score was 3.5 (active).
`Brc1ccccc1C1Nc2cccc3cccc(c23)N1` was tested, and the z-score was 5.91 (active).
For `COc1cccc(C2Nc3cccc4cccc(c34)N2)c1OC`, the z-score was 3.14 (active).
In the case of `Cc1cc(=O)[nH]c(SCc2cn3cccnc3n2)n1`, the z-score is reported as 3.69 (active).
With `O=C(O)C1CC(=O)N(c2cccc(Cl)c2)C1` (configuration not stated) the z-score was 8.4 (active).
For `CC1=CC(C)(C)N(S(=O)(=O)c2ccc(C)cc2)c2cc3c(cc21)OCO3`, the z-score was 3.26 (active).
In the case of `CN(C)c1ccc(/C=C2\CCC/C(=C\c3ccc(N(C)C)cc3Cl)C2=O)c(Cl)c1`, the z-score is reported as 3.37 (active).
For `CC1=N/C(=C/c2ccccc2Cl)C(=O)O1`, the z-score was 3.5 (active).
In the case of `CCOc1ccc(S(=O)(=O)n2ccnc2)c2ccccc12`, the z-score is reported as 3.38 (active).
